The results in this text go back to PubChem BioAssay (NCI).

This is part of a sample that, as a whole, favours compounds with a hit. Of some 83,000 tested, about 20% had one in any assay.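 Results are percent growth after 48 hours of single-concentration exposure. 100 means growth as in untreated cells, lower positive values show inhibition; negative values down to -100 show cell death.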 A number with no mark means an inactive call. Calls of active or inactive are those of the source. Rule for the calls: active = growth percent below 10; inactive = the rest.

Test systems include HCT-15 colon; HT29 colon; SNB-75 CNS; U251 CNS; PC-3 prostate; SK-MEL-5 melanoma; UACC-62 melanoma; LOX IMVI melanoma; SK-MEL-28 melanoma; SK-MEL-2 melanoma; EKVX NSCLC; SN12C renal; UO-31 renal; TK-10 renal; ACHN renal; CAKI-1 renal; A498 renal; CCRF-CEM leukemia; MOLT-4 leukemia; SNB-19 CNS.
Holding throughout (experiment): NCI-60 one-dose screen, 48 h (100 = growth as untreated, 0 = no growth, -100 = all killed)
What all share (conditions): 10 µM unless noted

Consider `O=C(O)C(/C=C/c1ccco1)=N\Nc1nc(-c2ccc(Cl)cc2)cs1`, for which the growth in the test with HCT-15 colon was 36.3%; with HT29 colon, 86.4%; with SNB-75 CNS it was 57.4%; in the test on U251 CNS it was 30.7%; in the test with PC-3 prostate it was 54.3%; with SK-MEL-5 melanoma, 62.1%. The growth was 57.1% in the test on UACC-62 melanoma; 46.7% in the test with LOX IMVI melanoma; 70.4% with SK-MEL-28 melanoma; 11.5% in the test on SK-MEL-2 melanoma; 67.1% in the test with EKVX NSCLC; 86.8% in the test with SN12C renal. Besides, the growth in the test on UO-31 renal is 38.8%; in the test with TK-10 renal, 77.6%; in the test on ACHN renal it was 69%; in the test with CAKI-1 renal, 63.9%; in the test with A498 renal, 65.2%; in the test on CCRF-CEM leukemia it was 24%.

Turning to `C=C(C)[C@@H]1CC[C@]2(C(=O)NCC(=O)OC)CC[C@]3(C)[C@H](CC[C@@H]4[C@@]5(C)Cc6c([nH]c7ccccc67)C(C)(C)[C@@H]5CC[C@]43C)[C@@H]12`, the growth in the test on HCT-15 colon was 81.9%; in the test with HT29 colon, 60.8%; in the test with SNB-75 CNS, 114%; with U251 CNS, 58.9%; with PC-3 prostate, 49.1%; with SK-MEL-5 melanoma it was 81.7%. For the same compound, the growth was 76.6% in the test on UACC-62 melanoma; 70.7% in the test with LOX IMVI melanoma; 95% in the test with SK-MEL-28 melanoma; 78.2% in the test on SK-MEL-2 melanoma; 71.5% with EKVX NSCLC; 70.9% in the test with SN12C renal. The growth in the test with UO-31 renal is 65.1%; in the test on TK-10 renal, 89.3%; in the test with ACHN renal it was 60.5%; in the test on CAKI-1 renal it was 58.6%; with CCRF-CEM leukemia it was 57.2%; with MOLT-4 leukemia, 40.9%.

In the case of `CC(C)CCSc1nc(NNC(N)=O)c(C#N)c(-c2ccccc2)n1`, the growth in the test on HCT-15 colon is 98.7%; in the test on HT29 colon it was 115%; in the test with SNB-75 CNS, 97.6%; with U251 CNS, 109%; in the test on PC-3 prostate it was 98.7%; with SK-MEL-5 melanoma it was 104%. Besides, the growth was 98.1% in the test with UACC-62 melanoma; 97.6% in the test on LOX IMVI melanoma; 104% with SK-MEL-28 melanoma; 107% in the test with SK-MEL-2 melanoma; 99.9% in the test on EKVX NSCLC; 95% in the test with SN12C renal. The growth in the test on UO-31 renal was 85.1%; with TK-10 renal, 105%; with ACHN renal, 97%; in the test on CAKI-1 renal it was 93.7%; with A498 renal, 105%; in the test with CCRF-CEM leukemia it was 100%. The growth with MOLT-4 leukemia is 110%.

As for `ClCC1(Cn2cnc3c(Cl)nc(Cl)nc32)COC1`, the growth in the test with HCT-15 colon is 45.9%; with HT29 colon, 76.8%; in the test with SNB-75 CNS, 85.4%; in the test on U251 CNS, 89.2%; with PC-3 prostate it was 66.3%; with SK-MEL-5 melanoma, 98.4%. In addition, the growth in the test with UACC-62 melanoma was 91.6%; in the test with SK-MEL-28 melanoma, 89.9%; in the test on SK-MEL-2 melanoma, 90.7%; in the test on EKVX NSCLC, 100%; in the test with SN12C renal, 95.6%; in the test on UO-31 renal, 88.7%. In addition, the growth in the test with TK-10 renal was 85.2%; with ACHN renal, 94.9%; in the test with CAKI-1 renal, 49%; with A498 renal, 89.6%; in the test on CCRF-CEM leukemia, 71.5%; in the test on MOLT-4 leukemia it was 87.7%.

Take `COC(=O)N[C@H]1CCc2cc(OC)c(OC)c(OC)c2-c2ccc(SC)c(=O)cc21`: the growth in the test with HCT-15 colon is 9.48% (active); in the test on HT29 colon it was 2.35% (active); in the test on SNB-75 CNS, 32.4%; in the test on U251 CNS, 12.8%; in the test with PC-3 prostate, 22.4%; in the test with SK-MEL-5 melanoma it was -42.9% (active). In addition, the growth is 34.9% with UACC-62 melanoma; 15.7% in the test with LOX IMVI melanoma; 56.9% in the test with SK-MEL-28 melanoma; 12.5% in the test with SK-MEL-2 melanoma; 32.2% in the test on EKVX NSCLC; 23.9% in the test with SN12C renal. In addition, the growth in the test with UO-31 renal was 44.5%; in the test on TK-10 renal, 47%; in the test on CAKI-1 renal it was 17%; in the test with CCRF-CEM leukemia, 15.6%.

In the case of `O=S(=O)(NCCNc1nccc(-c2c(-c3ccc(F)c(O)c3)nc3sccn23)n1)c1ccccc1`, the growth with HCT-15 colon was 92.3%; with HT29 colon, 64.6%; in the test with SNB-75 CNS, 137%; in the test with U251 CNS, 98.8%; in the test on PC-3 prostate, 67.8%; in the test with SK-MEL-5 melanoma, 58.1%. In addition, the growth in the test on UACC-62 melanoma was -0.791% (active); in the test with LOX IMVI melanoma, 27.7%; with SK-MEL-28 melanoma, 16.8%; in the test with SK-MEL-2 melanoma, 12.7%; with EKVX NSCLC, 101%; in the test on SN12C renal, 64.1%. The growth with UO-31 renal is 49.9%; in the test on TK-10 renal it was 138%; in the test with ACHN renal it was 57.5%; with CAKI-1 renal, 54.6%; in the test on A498 renal, 109%; with CCRF-CEM leukemia, 37.2%. For the same compound, in the test with MOLT-4 leukemia, the growth was 52.8%.

For `Cc1cc(C(=O)Nc2ncnc3nc[nH]c23)no1`, the growth with HCT-15 colon is 102%; in the test with HT29 colon, 103%; in the test on SNB-75 CNS, 79.5%; in the test on U251 CNS, 105%; in the test with PC-3 prostate, 97%; with SK-MEL-5 melanoma, 101%. In addition, the growth was 97% with UACC-62 melanoma; 99.4% in the test on LOX IMVI melanoma; 106% in the test on SK-MEL-28 melanoma; 131% with SK-MEL-2 melanoma; 103% in the test on EKVX NSCLC; 93.8% with SN12C renal. In addition, the growth in the test with UO-31 renal is 80.5%; in the test with TK-10 renal it was 118%; in the test with ACHN renal, 99.8%; in the test with A498 renal it was 110%; with CCRF-CEM leukemia it was 86.4%; with MOLT-4 leukemia, 91.7%.

Turning to `COc1cc2c(cc1[N+](=O)[O-])-c1ccc([N+](=O)[O-])cc1/C2=N/NC(N)=S`, the growth with HCT-15 colon was 72.3%; with HT29 colon it was 48.7%; in the test on SNB-75 CNS, 48.7%; in the test with U251 CNS it was 47.1%; in the test on PC-3 prostate it was 58%; in the test with SK-MEL-5 melanoma, 63.1%. The growth in the test on UACC-62 melanoma was 36.4%; in the test with LOX IMVI melanoma it was 43.5%; with SK-MEL-28 melanoma, 95.4%; in the test on SK-MEL-2 melanoma, 87.8%; in the test with UO-31 renal, 29.6%; in the test on TK-10 renal, 77.4%. Also, the growth in the test with ACHN renal was 37.4%; with CAKI-1 renal, 64.1%; in the test with CCRF-CEM leukemia, 56.6%; with MOLT-4 leukemia, 60.1%.

For `Cn1ncc2c(Nc3ccccc3Cl)nc(Cl)nc21`, the growth with HCT-15 colon was 98.4%; with HT29 colon, 96.2%; in the test with SNB-19 CNS, 114%; with U251 CNS, 112%; in the test with PC-3 prostate it was 109%; with SK-MEL-5 melanoma, 107%. Also, the growth in the test with UACC-62 melanoma was 87.1%; with LOX IMVI melanoma, 104%; in the test on SK-MEL-28 melanoma it was 119%; with SK-MEL-2 melanoma, 123%; in the test with EKVX NSCLC, 89.8%; in the test on SN12C renal, 92%. Moreover, the growth is 101% with UO-31 renal; 119% in the test on TK-10 renal; 95.6% with ACHN renal; 99.9% with CAKI-1 renal; 178% with A498 renal; 104% with CCRF-CEM leukemia. The growth in the test with MOLT-4 leukemia is 125%.
